{"source": "the supplement of paper PMC8253809"}
{"test_system": "HGGX39 (paediatric high-grade glioma line)", "assay": "growth inhibition (% activity, log2 RLU normalised to DMSO / staurosporine); higher = more growth inhibition", "details": "33 µM", "procedure,_shortened": "(§1)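 The growth-inhibition value comes from CellTiter-Glo luminescence, log2-transformed, normalised per plate to % activity between solvent and positive control wells, and taken as the median over replicates. Treatment of pHGG cell lines and H9-derived neural stem cells with approved drugs was at a single final concentration of about 33 μM, in triplicate, for 7 days at 37 °C, 5% CO2.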", "units": {"growth inhibition": "%"}}
{"smiles": "CC=CC1=C(C(=O)O)N2C(=O)[C@@H](NC(=O)[C@H](N)c3ccc(O)cc3)[C@H]2SC1", "growth inhibition": -1.99}
{"smiles": "O=C1[C@@H]2[C@H]3CC[C@H](C3)[C@@H]2C(=O)N1C[C@@H]1CCCC[C@H]1CN1CCN(c2nsc3ccccc23)CC1", "growth inhibition": 2.33}
{"smiles": "CC(=O)S[C@@H]1CC2=CC(=O)CC[C@]2(C)[C@H]2CC[C@@]3(C)[C@@H](CC[C@@]34CCC(=O)O4)[C@H]12", "growth inhibition": 4.84}
{"smiles": "NCCC(O)(P(=O)(O)O)P(=O)(O)O", "growth inhibition": 2.9}
{"smiles": "CCN(CC)C(=O)C1(c2ccccc2)CC1CN", "note": "(stereo not drawn)", "growth inhibition": 0.86}
{"smiles": "NC12CC3CC(CC(C3)C1)C2", "growth inhibition": 2.31}
{"smiles": "COc1ccc2cc(CCC(C)=O)ccc2c1", "growth inhibition": 0.174}
{"smiles": "Nc1ccc(/N=N/c2ccccc2)c(N)n1", "growth inhibition": -1.17}
{"smiles": "CN(C)C/C=C/C(=O)Nc1cc2c(Nc3ccc(F)c(Cl)c3)ncnc2cc1O[C@H]1CCOC1", "growth inhibition": 11.5}
{"smiles": "CC(C)OC(=O)C(C)(C)Oc1ccc(C(=O)c2ccc(Cl)cc2)cc1", "growth inhibition": 2.79}
{"smiles": "CCOc1ccccc1OC(c1ccccc1)C1CNCCO1", "note": "(stereo not drawn)", "growth inhibition": 0.0675}
{"smiles": "Cn1c(=O)c2c(ncn2CC(O)CO)n(C)c1=O", "note": "(stereo not drawn)", "growth inhibition": 2.44}
{"smiles": "CCCCCN(C)CCC(O)(P(=O)(O)O)P(=O)(O)O", "growth inhibition": 0.759}
{"smiles": "COc1ccc(-n2nc(C(N)=O)c3c2C(=O)N(c2ccc(N4CCCCC4=O)cc2)CC3)cc1", "growth inhibition": 1.79}
{"smiles": "O=C(O)CCc1nc(-c2ccccc2)c(-c2ccccc2)o1", "growth inhibition": 0.585}
{"smiles": "N=C(N)NCCN1CCCCCCC1", "growth inhibition": 2.8}
{"smiles": "CCCc1nn(C)c2c(=O)[nH]c(-c3cc(S(=O)(=O)N4CCN(C)CC4)ccc3OCC)nc12", "growth inhibition": 0.834}
{"smiles": "Cc1cccc(Nc2ccncc2S(=O)(=O)NC(=O)NC(C)C)c1", "growth inhibition": 1.47}
{"smiles": "NC(=O)CC[C@H](N)C(=O)O", "growth inhibition": -0.498}
{"smiles": "CO[C@H]1C(=O)[C@]2(C)[C@@H](OC)C[C@H]3OC[C@@]3(OC(C)=O)[C@H]2[C@H](OC(=O)c2ccccc2)[C@]2(O)C[C@H](OC(=O)[C@H](O)[C@@H](NC(=O)OC(C)(C)C)c3ccccc3)C(C)=C1C2(C)C", "growth inhibition": 26.1}
{"smiles": "CC(C(=O)O)c1ccc(C(=O)c2cccs2)cc1", "note": "(stereo not drawn)", "growth inhibition": -0.848}
{"smiles": "CC(=O)OCC(=O)[C@@]1(O)[C@H](C)C[C@H]2[C@@H]3CCC4=CC(=O)C=C[C@]4(C)[C@@]3(F)[C@@H](O)C[C@@]21C", "growth inhibition": 6.91}
{"smiles": "C[C@@H](c1ncncc1F)[C@](O)(Cn1cncn1)c1ccc(F)cc1F", "growth inhibition": 0.756}
{"smiles": "COc1nc(C)nc(Cl)c1NC1=NCCN1", "growth inhibition": 0.125}
{"smiles": "C[C@H](Cc1cc2c(c(C(N)=O)c1)N(CCCO)CC2)NCCOc1ccccc1OCC(F)(F)F", "growth inhibition": 0.741}
{"smiles": "CC(C)(Oc1ccc(Cl)cc1)C(=O)O", "growth inhibition": 0.448}
{"smiles": "N[C@@H]1CCCCN(c2c(F)cc3c(=O)c(C(=O)O)cn(C4CC4)c3c2Cl)C1", "growth inhibition": -1.72}
{"smiles": "COc1cc(NS(=O)(=O)c2ccc(N)cc2)nc(OC)n1", "growth inhibition": 1.71}
{"smiles": "CCC(NC(C)C)C(O)c1ccc(O)c(O)c1", "note": "(stereo not drawn)", "growth inhibition": 2.82}
{"smiles": "CCN(CC)C(=S)SSC(=S)N(CC)CC", "growth inhibition": 3.44}
{"smiles": "Cc1nc(Nc2ncc(C(=O)Nc3c(C)cccc3Cl)s2)cc(N2CCN(CCO)CC2)n1", "growth inhibition": 15.6}
{"smiles": "COC(=O)C1=C(C)NC(C)=C(C(=O)OC2CCCN(Cc3ccccc3)C2)C1c1cccc([N+](=O)[O-])c1", "note": "(stereo not drawn)", "growth inhibition": 6.94}
{"smiles": "N[C@@H](Cc1cc(I)c(Oc2ccc(O)c(I)c2)c(I)c1)C(=O)O", "growth inhibition": 5.93}
{"smiles": "O=C([O-])[C@H](O)[C@@H](O)[C@H](O)[C@H](O)CO.[Na+]", "growth inhibition": 1.7}
{"smiles": "CN(C/C=C/c1ccccc1)Cc1cccc2ccccc12", "growth inhibition": 1.84}
{"smiles": "[O-][n+]1cccc(CO)c1", "growth inhibition": 0.747}
{"smiles": "CNC(=C[N+](=O)[O-])NCCSCc1csc(CN(C)C)n1", "growth inhibition": 0.382}
{"smiles": "Cc1ccc(C)c(OCCCC(C)(C)C(=O)O)c1", "growth inhibition": 0.357}
{"smiles": "N#Cc1ccc(C(c2ccc(C#N)cc2)n2cncn2)cc1", "growth inhibition": -0.621}
{"test_system": "HGGX6 (H3.3 G34R paediatric high-grade glioma line)", "assay": "growth inhibition (% activity, log2 RLU normalised to DMSO / staurosporine); higher = more growth inhibition", "details": "33 µM", "procedure,_shortened": "as §1", "units": {"growth inhibition": "%"}}
{"smiles": "CC=CC1=C(C(=O)O)N2C(=O)[C@@H](NC(=O)[C@H](N)c3ccc(O)cc3)[C@H]2SC1", "growth inhibition": 1.84}
{"smiles": "O=C1[C@@H]2[C@H]3CC[C@H](C3)[C@@H]2C(=O)N1C[C@@H]1CCCC[C@H]1CN1CCN(c2nsc3ccccc23)CC1", "growth inhibition": 1.59}
{"smiles": "CC(=O)S[C@@H]1CC2=CC(=O)CC[C@]2(C)[C@H]2CC[C@@]3(C)[C@@H](CC[C@@]34CCC(=O)O4)[C@H]12", "growth inhibition": 2.78}
{"smiles": "NCCC(O)(P(=O)(O)O)P(=O)(O)O", "growth inhibition": 1.86}
{"smiles": "CCN(CC)C(=O)C1(c2ccccc2)CC1CN", "note": "(stereo not drawn)", "growth inhibition": 2.42}
{"smiles": "NC12CC3CC(CC(C3)C1)C2", "growth inhibition": 1.23}
{"smiles": "COc1ccc2cc(CCC(C)=O)ccc2c1", "growth inhibition": -2.89}
{"smiles": "Nc1ccc(/N=N/c2ccccc2)c(N)n1", "growth inhibition": -3.08}
{"smiles": "CN(C)C/C=C/C(=O)Nc1cc2c(Nc3ccc(F)c(Cl)c3)ncnc2cc1O[C@H]1CCOC1", "growth inhibition": 47.5}
{"smiles": "CC(C)OC(=O)C(C)(C)Oc1ccc(C(=O)c2ccc(Cl)cc2)cc1", "growth inhibition": -3.05}
{"smiles": "CCOc1ccccc1OC(c1ccccc1)C1CNCCO1", "note": "(stereo not drawn)", "growth inhibition": 0.362}
{"smiles": "Cn1c(=O)c2c(ncn2CC(O)CO)n(C)c1=O", "note": "(stereo not drawn)", "growth inhibition": -0.962}
{"smiles": "CCCCCN(C)CCC(O)(P(=O)(O)O)P(=O)(O)O", "growth inhibition": -3.74}
{"smiles": "COc1ccc(-n2nc(C(N)=O)c3c2C(=O)N(c2ccc(N4CCCCC4=O)cc2)CC3)cc1", "growth inhibition": 1.04}
{"smiles": "O=C(O)CCc1nc(-c2ccccc2)c(-c2ccccc2)o1", "growth inhibition": 1.25}
{"smiles": "N=C(N)NCCN1CCCCCCC1", "growth inhibition": 1.1}
{"smiles": "CCCc1nn(C)c2c(=O)[nH]c(-c3cc(S(=O)(=O)N4CCN(C)CC4)ccc3OCC)nc12", "growth inhibition": -0.171}
{"smiles": "Cc1cccc(Nc2ccncc2S(=O)(=O)NC(=O)NC(C)C)c1", "growth inhibition": -0.821}
{"smiles": "NC(=O)CC[C@H](N)C(=O)O", "growth inhibition": -1.45}
{"smiles": "CO[C@H]1C(=O)[C@]2(C)[C@@H](OC)C[C@H]3OC[C@@]3(OC(C)=O)[C@H]2[C@H](OC(=O)c2ccccc2)[C@]2(O)C[C@H](OC(=O)[C@H](O)[C@@H](NC(=O)OC(C)(C)C)c3ccccc3)C(C)=C1C2(C)C", "growth inhibition": 12.9}
{"smiles": "CC(C(=O)O)c1ccc(C(=O)c2cccs2)cc1", "note": "(stereo not drawn)", "growth inhibition": 1.96}
{"smiles": "CC(=O)OCC(=O)[C@@]1(O)[C@H](C)C[C@H]2[C@@H]3CCC4=CC(=O)C=C[C@]4(C)[C@@]3(F)[C@@H](O)C[C@@]21C", "growth inhibition": 5.01}
{"smiles": "C[C@@H](c1ncncc1F)[C@](O)(Cn1cncn1)c1ccc(F)cc1F", "growth inhibition": -0.00667}
{"smiles": "COc1nc(C)nc(Cl)c1NC1=NCCN1", "growth inhibition": -1.01}
{"smiles": "C[C@H](Cc1cc2c(c(C(N)=O)c1)N(CCCO)CC2)NCCOc1ccccc1OCC(F)(F)F", "growth inhibition": -0.678}
{"smiles": "CC(C)(Oc1ccc(Cl)cc1)C(=O)O", "growth inhibition": -2.21}
{"smiles": "N[C@@H]1CCCCN(c2c(F)cc3c(=O)c(C(=O)O)cn(C4CC4)c3c2Cl)C1", "growth inhibition": -3.25}
{"smiles": "COc1cc(NS(=O)(=O)c2ccc(N)cc2)nc(OC)n1", "growth inhibition": 2.67}
{"smiles": "CCC(NC(C)C)C(O)c1ccc(O)c(O)c1", "note": "(stereo not drawn)", "growth inhibition": 5.22}
{"smiles": "CCN(CC)C(=S)SSC(=S)N(CC)CC", "growth inhibition": 3.72}
{"smiles": "Cc1nc(Nc2ncc(C(=O)Nc3c(C)cccc3Cl)s2)cc(N2CCN(CCO)CC2)n1", "growth inhibition": 10.8}
{"smiles": "COC(=O)C1=C(C)NC(C)=C(C(=O)OC2CCCN(Cc3ccccc3)C2)C1c1cccc([N+](=O)[O-])c1", "note": "(stereo not drawn)", "growth inhibition": -0.555}
{"smiles": "N[C@@H](Cc1cc(I)c(Oc2ccc(O)c(I)c2)c(I)c1)C(=O)O", "growth inhibition": -3.21}
{"smiles": "O=C([O-])[C@H](O)[C@@H](O)[C@H](O)[C@H](O)CO.[Na+]", "growth inhibition": 0.0619}
{"smiles": "CN(C/C=C/c1ccccc1)Cc1cccc2ccccc12", "growth inhibition": 2.12}
{"smiles": "[O-][n+]1cccc(CO)c1", "growth inhibition": 0.543}
{"smiles": "CNC(=C[N+](=O)[O-])NCCSCc1csc(CN(C)C)n1", "growth inhibition": 0.506}
{"smiles": "Cc1ccc(C)c(OCCCC(C)(C)C(=O)O)c1", "growth inhibition": -0.472}
{"smiles": "N#Cc1ccc(C(c2ccc(C#N)cc2)n2cncn2)cc1", "growth inhibition": -0.866}
